How the values were obtained:
Experiment in all cases: DAPPL (digital affinity profiling via proximity ligation, sequencing); 10 mM Tris-HCl pH 7.5, 50 mM NaCl, 1 mM DTT, 4% glycerol, room temperature, 30 min; GST-TFs on glutathione beads, 16-mer random dsDNA library, 0.1% formaldehyde crosslink after washing; high values mean tight binding
FLI1 = target: T1, FLI1 (Homo sapiens, UniProt Q01543 1-452); details: protein: recombinant; tags: N-terminal GST; dsDNA, one strand shown
T1 sequence: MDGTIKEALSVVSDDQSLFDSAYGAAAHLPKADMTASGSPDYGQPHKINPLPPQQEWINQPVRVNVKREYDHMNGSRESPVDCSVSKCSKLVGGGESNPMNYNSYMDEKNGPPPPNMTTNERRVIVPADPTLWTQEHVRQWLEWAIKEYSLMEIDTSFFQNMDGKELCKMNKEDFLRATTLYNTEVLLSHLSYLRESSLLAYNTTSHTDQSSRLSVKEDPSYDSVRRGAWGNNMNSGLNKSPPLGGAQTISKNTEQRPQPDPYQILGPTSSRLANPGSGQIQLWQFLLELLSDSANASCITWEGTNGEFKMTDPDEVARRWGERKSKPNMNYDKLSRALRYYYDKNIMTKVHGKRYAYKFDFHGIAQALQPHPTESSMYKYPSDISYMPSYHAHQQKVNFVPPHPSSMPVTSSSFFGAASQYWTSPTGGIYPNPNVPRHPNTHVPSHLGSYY
In short: (§1)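 Binding signal is each hexamer's read frequency for a factor divided by its frequency in the tag-only sample. The factors were GST-fused human transcription factors from yeast, captured on glutathione beads, DNA-barcoded and pooled with that sample. Pools were incubated with 200 nmole of a random double-stranded 16-mer DNA library in Tris/NaCl/DTT/glycerol buffer at room temperature for 30 min, then washed, crosslinked with 0.1% formaldehyde, proximity-ligated with BsaI/T4 ligase (1 h, 37 °C), PCR-amplified and sequenced on an Illumina NextSeq500.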

ELK1 = target: T2, ELK1 (Homo sapiens, UniProt P19419 1-428); details: protein: recombinant; tags: N-terminal GST; dsDNA, one strand shown
T2 sequence: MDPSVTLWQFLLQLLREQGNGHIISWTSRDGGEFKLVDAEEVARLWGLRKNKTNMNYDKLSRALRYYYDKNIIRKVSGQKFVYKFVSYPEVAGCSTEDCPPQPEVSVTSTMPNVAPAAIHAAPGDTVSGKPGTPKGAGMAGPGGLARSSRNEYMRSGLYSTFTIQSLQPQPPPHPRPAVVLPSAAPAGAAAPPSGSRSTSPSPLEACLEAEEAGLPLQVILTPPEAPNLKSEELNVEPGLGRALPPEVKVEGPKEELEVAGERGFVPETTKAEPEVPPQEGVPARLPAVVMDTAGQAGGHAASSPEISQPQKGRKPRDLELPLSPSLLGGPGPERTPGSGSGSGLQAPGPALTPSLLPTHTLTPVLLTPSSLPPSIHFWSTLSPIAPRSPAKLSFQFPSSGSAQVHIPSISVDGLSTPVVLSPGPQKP
In short: as §1

GABPA = target: T3, GABPA (Homo sapiens, UniProt Q06546 1-454); details: protein: recombinant; tags: N-terminal GST; dsDNA, one strand shown
T3 sequence: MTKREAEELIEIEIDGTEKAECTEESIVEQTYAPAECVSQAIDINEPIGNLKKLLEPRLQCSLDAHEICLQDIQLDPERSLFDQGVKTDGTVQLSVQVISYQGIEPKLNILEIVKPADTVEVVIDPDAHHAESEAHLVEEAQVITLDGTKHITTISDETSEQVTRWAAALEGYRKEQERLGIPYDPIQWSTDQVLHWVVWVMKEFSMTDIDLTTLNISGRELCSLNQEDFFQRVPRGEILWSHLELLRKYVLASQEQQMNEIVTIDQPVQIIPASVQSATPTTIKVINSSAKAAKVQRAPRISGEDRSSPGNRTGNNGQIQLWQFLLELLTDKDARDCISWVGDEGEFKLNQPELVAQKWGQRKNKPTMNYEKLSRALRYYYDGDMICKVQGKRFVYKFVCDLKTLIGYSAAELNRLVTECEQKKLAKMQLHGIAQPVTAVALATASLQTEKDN
In short: as §1

ERG = target: T4, ERG (Homo sapiens, UniProt P11308 1-479); details: protein: recombinant; tags: N-terminal GST; dsDNA, one strand shown
T4 sequence: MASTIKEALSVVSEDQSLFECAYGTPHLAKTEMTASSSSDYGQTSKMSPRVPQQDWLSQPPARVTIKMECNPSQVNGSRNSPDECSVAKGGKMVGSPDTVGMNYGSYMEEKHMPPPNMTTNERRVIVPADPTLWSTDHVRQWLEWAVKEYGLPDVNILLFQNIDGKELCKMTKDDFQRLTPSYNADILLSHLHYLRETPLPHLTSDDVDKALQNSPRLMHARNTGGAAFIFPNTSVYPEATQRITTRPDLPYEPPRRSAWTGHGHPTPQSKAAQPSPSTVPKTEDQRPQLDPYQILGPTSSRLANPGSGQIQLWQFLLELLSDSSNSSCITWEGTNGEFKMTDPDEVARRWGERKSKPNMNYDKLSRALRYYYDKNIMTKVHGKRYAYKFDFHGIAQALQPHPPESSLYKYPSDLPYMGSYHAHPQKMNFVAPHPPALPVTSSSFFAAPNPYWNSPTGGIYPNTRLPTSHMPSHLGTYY
In short: as §1

ELF1 = ELF1 (Homo sapiens, UniProt P32519 1-619); details: protein: recombinant; tags: N-terminal GST; dsDNA, one strand shown
In short: as §1

SPI1 = SPI1 (Homo sapiens, UniProt P17947 1-270); details: protein: recombinant; tags: N-terminal GST; dsDNA, one strand shown
In short: as §1

SPIB = SPIB (Homo sapiens, UniProt Q01892 1-262); details: protein: recombinant; tags: N-terminal GST; dsDNA, one strand shown
In short: as §1

HSF1 = HSF1 (Homo sapiens, UniProt Q00613 1-529); details: protein: recombinant; tags: N-terminal GST; chain copies: 3; dsDNA, one strand shown
In short: as §1

ELF4 = ELF4 (Homo sapiens, UniProt Q99607 1-663); details: protein: recombinant; tags: N-terminal GST; dsDNA, one strand shown
In short: as §1

ETV2 = target: T5, ETV2 (Homo sapiens, UniProt O00321 1-342); details: protein: recombinant; tags: N-terminal GST; dsDNA, one strand shown
T5 sequence: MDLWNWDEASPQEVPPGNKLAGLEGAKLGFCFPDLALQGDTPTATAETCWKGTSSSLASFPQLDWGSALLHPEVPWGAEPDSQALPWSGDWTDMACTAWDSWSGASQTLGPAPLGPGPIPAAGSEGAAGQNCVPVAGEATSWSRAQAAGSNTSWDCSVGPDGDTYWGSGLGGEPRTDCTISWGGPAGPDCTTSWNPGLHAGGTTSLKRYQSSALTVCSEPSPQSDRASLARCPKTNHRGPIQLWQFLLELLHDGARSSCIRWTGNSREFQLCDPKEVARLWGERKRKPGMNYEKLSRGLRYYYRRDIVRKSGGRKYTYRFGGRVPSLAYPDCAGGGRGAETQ
In short: as §1

Chain of SPIB (Q01892 whole entry): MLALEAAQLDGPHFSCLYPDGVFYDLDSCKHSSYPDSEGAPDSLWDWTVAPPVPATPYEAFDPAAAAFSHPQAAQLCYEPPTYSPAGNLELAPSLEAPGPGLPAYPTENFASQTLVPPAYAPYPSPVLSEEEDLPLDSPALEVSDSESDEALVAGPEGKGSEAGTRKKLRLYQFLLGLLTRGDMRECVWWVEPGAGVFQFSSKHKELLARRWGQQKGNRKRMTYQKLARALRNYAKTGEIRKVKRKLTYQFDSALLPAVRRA
Chain of ELF1 (P32519 whole entry): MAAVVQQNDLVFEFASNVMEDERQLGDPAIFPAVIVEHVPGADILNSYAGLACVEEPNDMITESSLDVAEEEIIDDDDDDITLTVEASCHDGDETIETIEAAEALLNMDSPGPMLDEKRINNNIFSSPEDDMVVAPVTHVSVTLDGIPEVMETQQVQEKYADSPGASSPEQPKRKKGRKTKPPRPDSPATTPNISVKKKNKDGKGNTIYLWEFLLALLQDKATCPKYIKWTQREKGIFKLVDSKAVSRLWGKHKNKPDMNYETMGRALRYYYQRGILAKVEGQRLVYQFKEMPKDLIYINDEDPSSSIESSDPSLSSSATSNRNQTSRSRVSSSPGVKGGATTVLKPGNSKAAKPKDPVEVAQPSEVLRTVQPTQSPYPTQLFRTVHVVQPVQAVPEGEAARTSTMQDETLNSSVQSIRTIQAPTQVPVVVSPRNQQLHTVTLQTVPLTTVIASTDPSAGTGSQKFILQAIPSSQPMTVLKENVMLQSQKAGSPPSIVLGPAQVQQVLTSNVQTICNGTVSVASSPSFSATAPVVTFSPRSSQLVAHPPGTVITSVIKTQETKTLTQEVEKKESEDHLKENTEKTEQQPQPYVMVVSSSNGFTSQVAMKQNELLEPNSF
Chain of ELF4 (Q99607 whole entry): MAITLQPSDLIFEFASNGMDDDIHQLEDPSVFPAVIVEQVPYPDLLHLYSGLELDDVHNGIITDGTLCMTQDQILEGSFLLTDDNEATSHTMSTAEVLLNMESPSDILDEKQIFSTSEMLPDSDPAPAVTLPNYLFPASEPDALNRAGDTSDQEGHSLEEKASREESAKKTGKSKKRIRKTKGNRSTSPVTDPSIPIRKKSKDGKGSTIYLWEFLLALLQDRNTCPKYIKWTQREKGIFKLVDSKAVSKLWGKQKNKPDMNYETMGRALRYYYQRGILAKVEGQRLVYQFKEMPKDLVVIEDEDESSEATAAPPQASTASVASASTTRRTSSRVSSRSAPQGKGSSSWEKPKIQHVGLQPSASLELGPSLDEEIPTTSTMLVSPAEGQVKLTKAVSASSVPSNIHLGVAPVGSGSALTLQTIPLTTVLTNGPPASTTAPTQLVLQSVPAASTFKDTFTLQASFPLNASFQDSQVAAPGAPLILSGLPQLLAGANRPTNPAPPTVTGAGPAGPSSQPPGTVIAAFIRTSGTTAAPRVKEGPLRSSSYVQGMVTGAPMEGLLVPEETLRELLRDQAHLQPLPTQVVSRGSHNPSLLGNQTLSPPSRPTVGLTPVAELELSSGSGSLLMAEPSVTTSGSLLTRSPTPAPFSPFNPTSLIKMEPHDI
Chain of HSF1 (Q00613 whole entry): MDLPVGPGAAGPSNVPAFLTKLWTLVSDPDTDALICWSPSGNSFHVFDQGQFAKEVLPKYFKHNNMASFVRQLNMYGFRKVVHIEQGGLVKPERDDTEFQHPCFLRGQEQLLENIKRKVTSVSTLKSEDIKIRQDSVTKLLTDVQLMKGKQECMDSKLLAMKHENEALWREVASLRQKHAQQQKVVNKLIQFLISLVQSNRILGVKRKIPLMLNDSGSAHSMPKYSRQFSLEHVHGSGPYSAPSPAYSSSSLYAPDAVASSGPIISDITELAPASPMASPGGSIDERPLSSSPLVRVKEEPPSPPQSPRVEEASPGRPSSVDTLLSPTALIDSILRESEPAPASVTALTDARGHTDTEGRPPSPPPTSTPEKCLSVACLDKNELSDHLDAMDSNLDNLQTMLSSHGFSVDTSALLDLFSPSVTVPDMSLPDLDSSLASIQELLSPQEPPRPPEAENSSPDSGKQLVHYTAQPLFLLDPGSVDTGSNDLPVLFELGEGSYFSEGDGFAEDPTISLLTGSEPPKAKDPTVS

TCAGAT
binding signal (FLI1): 1.01 fold enrichment (6-mer frequency, TF over GST control) | binding signal (ELK1): 1.05 fold enrichment (6-mer frequency, TF over GST control) | binding signal (GABPA): 1.03 fold enrichment (6-mer frequency, TF over GST control) | binding signal (ERG): 1.06 fold enrichment (6-mer frequency, TF over GST control) | binding signal (ELF1): 1.04 fold enrichment (6-mer frequency, TF over GST control) | binding signal (SPI1): 1.08 fold enrichment (6-mer frequency, TF over GST control) | binding signal (SPIB): 1.02 fold enrichment (6-mer frequency, TF over GST control) | binding signal (HSF1): 1.21 fold enrichment (6-mer frequency, TF over GST control) | binding signal (ELF4): 1.02 fold enrichment (6-mer frequency, TF over GST control) | binding signal (ETV2): 1.08 fold enrichment (6-mer frequency, TF over GST control)

Source: publication PMC7862700, “An all-to-all approach to the identification of sequence-specific readers for epigenetic DNA modifications on cytosine”
